Source: PubChem BioAssay (NCI)
Compounds without any hit were thinned out: in the full panel of roughly 83,000, 20% have a hit.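 Negative percent growth values reflect cell death: -40 means 40% of the cells present at the start died, and -100 means all died.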 Active and inactive are the calls of the source. Rule for the calls: active = growth percent below 10; inactive = the rest.

The compounds below were run on OVCAR-5 ovarian (assay: NCI-60 one-dose screen, 48 h (100 = growth as untreated, 0 = no growth, -100 = all killed)). Conditions: 10 µM unless noted.

SMILES	growth
O=C1Nc2ccc(Cl)cc2/C1=C/c1ccc[nH]1	83.7% (inactive)
Cn1c2ccccc2c2c3c(c4c5cc(Br)ccc5n(C)c4c21)C(=O)N(O)C3=O	92.6% (inactive)
O=S(=O)(NCCNc1nccc(-c2c(-c3ccc(F)c(O)c3)nc3sccn23)n1)c1ccc(Cl)cc1	93.1% (inactive)
Cc1ccc(OCCOCCOCCOc2ccc(C)n(O)c2=S)c(=S)n1O	38.5% (inactive)
C[C@@H]1NC(=O)[C@H](Cc2ccccc2)N(Cc2cccnc2)C1=O	96.7% (inactive)
C=CC(CC(c1ccccc1)(c1ccccc1)c1ccccc1)N(CC)CC (centres undefined)	72.5% (inactive)

What follows are compounds tested on OVCAR-4 ovarian in the same assay as above. Conditions: 10 µM unless noted.

SMILES	growth
COc1ccc(/C=N/NC(=O)Cn2c(-c3ccc(S(C)(=O)=O)cc3)nc3ccccc32)cc1	117% (inactive)
CN(C)CCCn1c2c(c3ccncc3c1=O)C(=O)c1ccccc1-2	-8.01% (active)
OC1(c2ccccc2)c2ccccc2N(c2ccccc2)c2ccc(Cl)cc21 (centres undefined)	-82.8% (active)
CC1(/C=C/c2ccc(-c3ccccc3)cc2)CCn2cnc3ncnc(c32)N1O (centres undefined)	36.6% (inactive)
C=C1C(=O)O[C@H]2[C@H]1CC/C(COC(=O)/C=C\C(=O)NCc1ccc(Cn3c(=O)sn(CCCCl)c3=O)cc1)=C\CC[C@@]1(C)O[C@@H]21	74.9% (inactive)
C#Cc1cccc(NC(=O)C2CCCCN2C(=O)CCl)c1 (centres undefined)	-66.9% [8.25 µM] (active)
O=C1CCCC1[n+]1ccccc1 (centres undefined)	98% (inactive)
N#C/C(=C\c1ccc(-c2cccc(Cl)c2)o1)C(=O)Nc1ncc(Cc2ccc(Cl)cc2)s1	-45.5% (active)
